Bioassay records (PubChem BioAssay)
CYP2C19 inh: blockers of cytochrome P450 2C19 activity – biochemical, luminescence, ADME assay, primary screen; CYP2C19 Supersomes, luciferin-H EGE luminescence, 30 min; inhibition, % at 5 µM; hit rate 21% among 96,000;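 active means CYP2C19 inhibition above a set limit at 5 µM in the primary screen, cut at about 50% in these data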;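 further: plate controls were negative control wells for no effect and 2.5 mM tranylcypromine positive control for full effect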
Target sequence (P33261 whole entry, looked up): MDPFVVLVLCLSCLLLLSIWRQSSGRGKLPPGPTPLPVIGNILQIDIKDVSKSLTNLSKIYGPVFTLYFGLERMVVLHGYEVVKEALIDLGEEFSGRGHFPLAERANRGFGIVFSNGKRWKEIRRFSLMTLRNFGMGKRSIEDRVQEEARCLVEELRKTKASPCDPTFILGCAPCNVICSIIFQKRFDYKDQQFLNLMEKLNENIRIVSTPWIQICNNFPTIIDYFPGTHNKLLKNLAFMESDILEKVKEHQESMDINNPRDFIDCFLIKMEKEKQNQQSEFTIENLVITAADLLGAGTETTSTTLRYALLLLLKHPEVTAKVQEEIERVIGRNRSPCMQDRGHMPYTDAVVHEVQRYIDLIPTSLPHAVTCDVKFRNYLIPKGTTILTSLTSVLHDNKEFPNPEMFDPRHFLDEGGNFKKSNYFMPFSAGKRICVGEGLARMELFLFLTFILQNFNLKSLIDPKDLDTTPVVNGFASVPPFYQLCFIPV
Mac1 fbg enh: enhancers of CD11b/CD18 adhesion to fibrinogen, primary screen, K562 cells, luminescence. ATPlite luminescence. activation, % at 10 µM. hit rate 0.07% among 93,000. AID 1499, 2009;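 active means 10 µM primary screen giving 50% or more activity, confirmed by 40% or more on retest at that dose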
CYP2C19 activ: human CYP2C19 activators, primary screen, biochemical, luminescence | recombinant CYP2C19, luciferin-H EGE luminescence; active compounds read high; 0 = fully inhibited enzyme, 1 = untreated enzyme | activation factor at 5 µM | 96,000 tested, under 10 active | AID 1025, 2008;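 active means activation factor of at least 2 at 5 µM in the primary screen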;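 further: 0 = wells with 2.5 mM tranylcypromine and 1 = vehicle-only wells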
CYP2C9 inh: blockers of cytochrome P450 2C9 activity – biochemical, luminescence, ADME assay, primary screen. P11712. CYP2C9 Supersomes, luciferin-H conversion. inhibition, % at 5 µM. hit rate 20% among 96,000. AID 777, 2007;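 active means blocking of liver enzyme CYP2C9 beyond about 50% at 5 µM, limit read from the data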
CYP2C9 act: human CYP2C9 activators, primary screen, biochemical, luminescence; activation factor at 5 µM; recombinant CYP2C9, luciferin-H conversion; active compounds read high; factor 1 = untreated enzyme, 0 = blocked; hit rate 1.4% among 96,000; AID 1024, 2008; Cytochrome P450 2C9 (Homo sapiens), P11712;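 active means activation factor of 2 or more for CYP2C9 at a 5 µM dose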;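 further: 0 = sulfaphenazole-blocked wells and 1 = vehicle-only wells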
Mac1 fbg inh: inhibitors of CD11b/CD18 adhesion to fibrinogen, primary screen, K562 cells, luminescence; hit rate 0.54% among 93,000; inhibition, % at 10 µM; ATPlite luminescence; Mn2+ added to activate the integrin; Integrin beta-2 (Homo sapiens) + Integrin alpha-M (Homo sapiens), P05107+P11215;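 active means primary inhibition of 50% or more at 10 µM, then 40% or more on retest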
* marks the source's active call; other numbers are inactive results; · = no result shown. Only some compounds are listed: those with a hit (about 28% of all), similar ones and a draw of the others.

SMILES	CYP2C19 inh	Mac1 fbg enh	CYP2C19 activ	CYP2C9 inh	CYP2C9 act	Mac1 fbg inh
CC([NH2+][O-])C(C)(C)NO (stereo unspecified)	-10.4	-3.5	1.1	-7.3	1.1	2.7
Cc1nn(Cc2ccccc2Cl)c(C)c1C(=O)Nc1nnc(C2CC2)s1	16.2	54.5*	0.8	50.6*	0.5	11.6
Cn1c(SCC(=O)c2ccccc2)nnc1C1CC1	50.0*	0.0	0.5	0.3	1	-8.3
OCCSc1nnc(Nc2ccccc2)s1	21.4	-3.1	0.8	-3.8	1	-29.4
Cc1csc(SCC(=O)Nc2cc(S(=O)(=O)N3CCCC3)ccc2Cl)n1	31.0	-2.9	0.7	53.5*	0.5	6.2
O=C(Nc1nccs1)C1CCCN1S(=O)(=O)c1ccc(Cl)cc1 (stereo unspecified)	48.5	-0.6	0.5	69.0*	0.3	-2.7
CN1/C(=C\C=Nc2cc(S(=O)(=O)N3CCOCC3)ccc2N2CCOCC2)C(C)(C)c2ccccc21	·	-2.3	·	·	·	4.9
CC1CCC(C(C)C)C(OC(=O)COC(=O)c2cccn2C)C1 (stereo unspecified)	90.8*	-0.3	0.1	80.3*	0.2	6.7
COC(=O)C(C)N1C(=O)S/C(=C\c2cc(C)n(-c3ccccn3)c2C)C1=O (stereo unspecified)	24.0	-5.1	0.8	80.3*	0.2	17.3
Nc1nnc(SCCCC(=O)c2ccccc2)s1	·	2.1	·	·	·	-8.1
Cc1onc(-c2c(F)cccc2Cl)c1C(=O)Nc1nnc(C2CC2)s1	62.3*	-1.7	0.4	63.4*	0.4	11.9
CCCc1[nH]n(-c2nc3ccccc3s2)c(=O)c1C=NCCN1CCOCC1	-13.8	3.1	1.1	9.7	0.9	-10.3
O=C(NC(=S)N(CCCCO)C1CCCCC1)c1sc2ccccc2c1Cl	36.3	·	0.6	54.0*	0.5	·
CC(=O)c1cc2c(cc1NC(=O)CSc1nc3ccccc3[nH]1)OCO2	·	-0.3	·	·	·	6.0
CCn1c(SCC(=O)N2CCOCC2)nc(O)cc1=O	-26.7	3.6	1.3	-8.3	1.1	-5.5
Cc1cc(C)c(C#N)c(SCC(=O)Nc2ccccc2C(N)=O)n1	30.9	·	0.7	1.8	1	·
Cn1nnnc1SCc1nnc(-c2ccc(F)cc2)o1	-16.4	1.2	1.2	-25.4	1.3	6.5
CN(C)c1ccc(/C=N/c2cc(-c3ccccc3)nn2-c2ccccc2)cc1	2.2	-2.2	1	52.2*	0.5	0.5
C=CCn1c(SCC(=O)NCc2ccc3c(c2)OCO3)nnc1C1CCCCC1	52.7*	-2.7	0.5	57.8*	0.4	2.3
COc1ccc(CCNC(=O)c2[nH]c(C)c(C(C)=O)c2C)cc1	50.2*	-2.0	0.5	72.6*	0.3	7.4
Cc1cccc(/C=N/NC(=O)C(C)Nc2cccc3ccccc23)n1 (stereo unspecified)	70.7*	-3.1	0.3	8.1	0.9	1.7
CC(=O)Cc1nsc(NC(=O)c2ccc(-c3ccccc3Cl)o2)n1	23.6	-2.0	0.8	29.0	0.7	14.6
CC(Sc1nc(-c2ccccc2)cc(C(F)(F)F)n1)C(=O)N1CCCCC1 (stereo unspecified)	46.8	·	0.5	58.0*	0.4	·
Cc1cc(Cl)c(S(=O)(=O)N2CCN(c3cccc(C)c3C)CC2)cc1OCC(N)=O	31.5	6.9	0.7	39.3	0.6	-17.8
Cc1ccccc1NC(=O)C(C#N)Cc1cccnc1 (stereo unspecified)	23.0	-5.7	0.8	10.9	0.9	-15.7
SMILES	CYP2C19 inh	Mac1 fbg enh	CYP2C19 activ	CYP2C9 inh	CYP2C9 act	Mac1 fbg inh
Cc1cc(Cl)c(S(=O)(=O)N2CCCCCC2)cc1OCC(=O)NC1CCCCC1	89.9*	-4.7	0.1	89.3*	0.1	76.9*
CCCCCCC1CCC(C(=O)NC(CCSC)C(=O)NC(C(=O)OC)C(C)C)CC1 (stereo unspecified)	85.5*	5.1	0.1	15.7	0.8	-2.4
O=C(CC1(C(F)(F)F)OCCO1)Nc1ccc2c(c1)OCO2	93.7*	1.6	0.1	8.0	0.9	-0.5
CCOC(=O)N1CCC(NC(=O)C(NC(=O)C2CCC(C)CC2)C(C)CC)CC1 (stereo unspecified)	52.6*	-4.1	0.5	26.1	0.7	-13.8
Cc1nn(Cc2ccc(Cl)cc2)c(C)c1NC(=O)CSc1nc2c(c(C(F)(F)F)n1)CCc1ccccc1-2	27.8	·	0.7	72.5*	0.3	·
CCC(C)(C)n1nnnc1CN1CCN(c2nc3cc(OC)ccc3cc2C#N)CC1	30.4	-0.3	0.7	5.4	0.9	-4.0
Cc1noc(C)c1S(=O)(=O)N(CC(=O)NCc1ccc2c(c1)OCO2)c1ccc(C(C)C)cc1	63.3*	-0.7	0.4	14.5	0.9	-0.3
COC(=O)C(C(=O)OC)C(C[N+](=O)[O-])c1ccc(O)c(OC)c1 (stereo unspecified)	·	-3.4	·	·	·	18.4
O=C(NCCc1c[nH]c2ccccc12)C(F)(F)F	29.5	-3.0	0.7	2.7	1	6.8
COc1ccc2[nH]c(C)c(CN3CCCCC3)c(=O)c2c1	-12.2	-1.4	1.1	-11.6	1.1	-1.3
Cc1nc2ccccc2n1CC(O)Cn1c(C(F)(F)F)nc2ccccc21 (stereo unspecified)	33.0	-3.2	0.7	72.2*	0.3	-3.9
COc1ccc(S(=O)(=O)Cc2ccc(C(=O)NC3CC3)o2)cc1	16.0	-10.2	0.8	-124.0	2.2*	-16.4
O=S(=O)(Nc1cccnc1)c1ccc(Cl)c(C(F)(F)F)c1	71.8*	1.2	0.3	57.1*	0.4	15.6
Nc1nc(-c2ccccc2)cc(N2CCCCC2)n1	51.1*	-4.3	0.5	21.4	0.8	4.3
CCOC(=O)C1CCCN(C(=O)Nc2cccc(Cl)c2)C1 (stereo unspecified)	60.3*	3.6	0.4	40.3	0.6	1.6
CC(C)C(=O)Nc1cc(=O)[nH]c2ncnn12	-1.8	2.8	1	-4.3	1	-9.4
Cc1cc(-c2cc(-c3ccc(Cl)cc3)nc(N)c2C#N)co1	83.0*	·	0.2	69.0*	0.3	·
CC(C)NC(=O)CSc1nnc(-c2ccncc2)n1-c1ccccc1	91.8*	-2.9	0.1	58.5*	0.4	-4.7
C[N+]1(CCOc2ccc([N+](=O)[O-])cc2)CCOCC1	-13.2	6.1	1.1	-8.6	1.1	0.2
Cc1nc(CN2CCCC2=NC#N)n(-c2ccccc2)n1	-0.7	-1.3	1	11.5	0.9	-0.1
O=C(CN1CCc2ccccc2C1)Nc1ccc(Br)cc1	89.6*	-0.3	0.1	42.3	0.6	-7.5
O=C1c2ccccc2C(Nc2ccccc2F)N1c1cccnc1 (stereo unspecified)	36.0	-0.7	0.6	15.8	0.8	-10.9
COc1ccccc1-n1cnc2cc(NS(=O)(=O)c3ccc(Br)cc3)ccc21	98.4*	-0.1	0	99.4*	0	0.9
